Assay results reported in PubChem BioAssay (NCI).
This is part of a sample that, as a whole, favours compounds with a hit. Of some 83,000 tested, about 20% had one in any assay.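 Method: cells in 96-well plates; compound added at one concentration; 48 h incubation; percent growth measured; values under 10 scored active.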 A number with no mark means an inactive call. Active and inactive are the calls of the source.

Assays:
Assay in all cases: NCI-60 one-dose screen, 48 h (100 = growth as untreated, 0 = no growth, -100 = all killed)
Conditions in all cases: 10 µM unless noted
HCT-15 colon = system: HCT-15 colon
HT29 colon = system: HT29 colon
SNB-75 CNS = system: SNB-75 CNS
SNB-19 CNS = system: SNB-19 CNS
U251 CNS = system: U251 CNS
PC-3 prostate = system: PC-3 prostate
SK-MEL-5 melanoma = system: SK-MEL-5 melanoma
UACC-62 melanoma = system: UACC-62 melanoma
LOX IMVI melanoma = system: LOX IMVI melanoma
SK-MEL-28 melanoma = system: SK-MEL-28 melanoma

Row | SMILES | growth (HCT-15 colon) | growth (HT29 colon) | growth (SNB-75 CNS) | growth (SNB-19 CNS) | growth (U251 CNS) | growth (PC-3 prostate) | growth (SK-MEL-5 melanoma) | growth (UACC-62 melanoma) | growth (LOX IMVI melanoma) | growth (SK-MEL-28 melanoma)
1 | CCSC1=CC(=O)c2ccccc2C1=O | 73% | 105% | 52.8% | 87.6% | 79.1% | 73% | 50.8% | 59.1% | 47.7% | 36.7%
2 | CC[C@@H](c1ccc2cc(OC)ccc2c1)C(C)(C)C(=O)F | 104% | 118% | 106% | 91.9% | 98.8% | 101% | 106% | 103% | 91.4% | 106%
3 | CCCCC(=O)Nc1ncc(Cc2ccccc2Cl)s1 | 24.8% | 11% | 25.3% | 48.7% | 32% | 68.8% | 37.6% | 32.4% | 40.2% | 57.7%
4 | O=C(CCCCCCN1CC(=O)N2[C@@H](c3ccc(Cl)cc3)c3[nH]c4ccccc4c3C[C@H]2C1=O)NO | 101% | 76.6% | 27.1% | 67.1% | 71.1% | 43.5% | 61.8% | 34.5% | -63.6% (active) | 46.3%
5 | CC(C)[C@@]12C[C@@H](OC(=O)COC(=O)c3ccccc3)[C@@](C)(O1)[C@@H]1CC[C@@H](C)[C@H]1[C@@H]2OC(=O)/C=C/c1ccccc1 | 92.5% | 89.9% | 72.6% | 84.5% | 84% | 74.2% | 90.7% | 83.2% | 89.1% | 107%
6 | COc1ccc(C2=Nc3c(N)ncnc3NC(c3cccc(Nc4ccnc5cc(C(F)(F)F)ccc45)c3)C2)cc1 (stereo not given) | 32.4% | 42.6% | 56.7% | 68.2% | 54.5% | 42.2% | 51.8% | 76.1% | 61.8% | 84%
7 | COc1ccc(Nc2ncc(C(N)=O)c(NCCCNC(=O)C3CCC3)n2)cc1 | 82.1% | 70.7% | 49.7% | 75.5% | 56.3% | 62.8% | 88.3% | 77.8% | 73.1% | 94.2%
8 | COc1cc(C2=NN(C(C)=O)C(c3ccc(N(C)C)cc3)C2)cc(OC)c1OC (stereo not given) | 102% | 108% | 96.2% | 89.8% | 97.3% | 105% | 91.1% | 87.9% | 96.5% | 106%
9 | CCOC(=O)c1c(NC(=O)CSc2n[nH]c3nc4ccccc4n23)sc(CC)c1C | 97.9% | 109% | 95.3% | 103% | 97.6% | 61.5% | 98% | 77.9% | 99% | 113%
10 | CCN(CC)c1ccc(/C=C\c2cc(C)c3cc(C)ccc3n2)cc1 | 21.1% | -17.9% (active) | 39.7% | 49.5% | 25.6% | 23.1% | 2.69% (active) | 36.8% | 18.1% | 50.7%
11 | C#Cc1cccc(Oc2ccc(NC(=O)CCl)cc2)c1 | -29.8% [8.25 µM] (active) | 34.5% [8.25 µM] | 58.2% [8.25 µM] | 54.2% [8.25 µM] | 32.9% [8.25 µM] | 61.7% [8.25 µM] | 6.75% [8.25 µM] (active) | 26% [8.25 µM] | -27.1% [8.25 µM] (active) | 91.8% [8.25 µM]
12 | CC(C)(C)C(=O)/C=C/c1ccc([N+](=O)[O-])cc1 | 42.1% | 50.2% | 81.1% | 66.9% | 58% | 55.3% | 81.7% | 74.4% | 36.9% | 92.1%
13 | COc1ccc(/C(C)=C(\c2ccc(OCCN3CCCCCC3)cc2)c2ccc(OC(=O)c3ccccc3)cc2)cc1 | 12.1% | -3.62% (active) | 83.3% | 62.8% | 31.7% | 39.6% | 42.8% | 19.1% | -51% (active) | 54.9%
14 | COC(=O)/C=C1/SC(=Nc2cccc(Cl)c2)N(CCc2c[nH]c3ccc(O)cc23)C1=O | -11.6% (active) | 49.2% | 38.7% | 14.3% | 4.91% (active) | 9.39% (active) | 41.4% | 13.8% | -39.2% (active) | 17.4%
15 | CCN(C(=O)N1CCN(c2cc3c(cc2F)c(=O)c(C(=O)O)cn3C2CC2)CC1)c1nc(-c2ccc(C)cc2)cs1 | 8.05% (active) | 3.55% (active) | 30.5% | 18.8% | 16.3% | 10.8% | -32.8% (active) | -3.01% (active) | 7.36% (active) | 34.1%
16 | CCNC(=O)Oc1ccc(/C(=C(/C)Cc2ccc(OC)cc2)c2ccc(OCCN3CCCC3)cc2)cc1 | 45.9% | 7.46% (active) | 73.8% | 80.4% | 54.3% | 66.4% | 57.7% | 69.1% | 60.8% | 66.1%
17 | COc1ccc2nc3ccccc3c(NCc3ccc(F)cc3)c2c1 | 4.11% (active) | 0.209% (active) | 23.8% | 17.7% | 22.1% | 17.1% | -6.56% (active) | 39.1% | -66.7% (active) | 35.3%
18 | CN1CCN(C(=O)c2cc(-c3ccc4ncnc(N5CCc6cc(F)c(Cl)cc65)c4c3)cnc2N)CC1 | 5.57% (active) | 13.6% | -35.3% (active) | 13% | 15.4% | 1.89% (active) | -97.1% (active) | -52.1% (active) | -41.4% (active) | -0.0571% (active)
19 | O=c1ccc2nc(C(F)(F)F)nn(-c3ccccc3)c-2c1 | -79.7% (active) | -64.3% (active) | 86.5% | 93.5% | 69.7% | 84.6% | 32.7% | 66.4% | 4.3% (active) | 35.7%
20 | N=c1sc(Cc2cc(Cl)ccc2Cl)cn1CC(=O)c1ccccc1 | 23.5% | 16.1% | 5.16% (active) | 63.6% | 40.4% | 62.5% | 37.3% | 17.1% | 25.1% | 58.5%
21 | COc1cc(-c2nc(SCCC(C)C)nc(N3CCOCC3)c2C#N)cc(OC)c1OC | 68.3% | 19.2% | 53.4% | 65.8% | 5.83% (active) | 62.3% | 102% | 91.4% | 83.2% | 108%
22 | Cc1ccc(-c2nc(C#N)c(S(=O)(=O)NCCO)o2)cc1 | 41.8% | 24.2% | 105% | 88.3% | 74% | 61.7% | 75% | 60.3% | 46.4% | 70.7%
